MARV entry inh = Marburg virus entry inhibition. Marburg virus pseudotyped entry inhibition, cell reporter. AID 540276. 300,000 tested, 1.8% active. Potency, µM (series often up to 37.8 µM), for inactives: top-dose activity change, negative = inhibition, most hits filed as inhibitors; calls by dose curve; tested in HEK293 cells; note: potency is the fitted concentration of half-maximal effect; % is set by controls: 0 for no effect and ±100 for the full control effect
CHX counter = counter-screen hit for Shiga toxin inhibitors, cycloheximide; cell reporter, cycloheximide protein synthesis inhibition counterscreen; max response, %; 300,000 tested, 12% active; AID 2314; in the data active = max response mostly above about 13%, no sharp cut-off; inactive = mostly below about 14%; note: read at 38.3 µM for the half of the compounds with a filed dose; 0% is about no effect
Pf growth 96h = inhibits malaria parasite growth, 96 h. 320,000 tested, 6.9% active. Potency, µM (highest dose often 28.7 µM), inactives show at the highest dose activity change, negative = inhibition, actives largely listed as inhibitors. P. falciparum luciferase reporter growth, 96 h; note: potency is the fitted concentration of half-maximal effect; % is set by controls: 0 for no effect and ±100 for the full control effect
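Luminescence readout: decreased luciferase signal marks inhibited growth of reporter-expressing P. falciparum in infected red cells (2% hematocrit, 0.05% parasitemia final), exposed to compound two generations (96 h, 37 C, 5% CO2).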
Pf growth 48h = P. falciparum growth inhibition at 48 hours (one generation). P. falciparum luciferase growth in erythrocytes, 48 h. Potency, µM (doses to about 28.7 µM), for inactives: at the highest dose activity change, negative = inhibition, most hits filed as inhibitors. 310,000 tested, 5.9% active; note: potency is the fitted concentration of half-maximal effect; % is set by controls: 0 for no effect and ±100 for the full control effect
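Luciferase-expressing P. falciparum in infected erythrocytes (2% hematocrit, 0.1% parasitemia final) in RPMI 1640/0.5% Albumax were exposed to compound for 48 hours at 37 C, 5% CO2; growth read as luminescence.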
LASV entry inh = Lassa virus entry inhibition; Potency, µM (titrated, usually from 37.9 µM), inactives show at the highest dose activity change, negative = inhibition, most hits filed as inhibitors; Lassa virus pseudotype entry inhibition, cell reporter; 300,000 tested, 1.2% active; calls by dose curve; tested in HEK293 cells; note: potency is the fitted concentration of half-maximal effect; % is set by controls: 0 for no effect and ±100 for the full control effect; nearly all actives have a fitted effect of over 50% in size
Shiga toxin inh = Shiga toxin inhibition. AID 2315. inhibition, % at 38.7 µM. 290,000 tested, 9.2% active. Vero cells, Shiga toxin protein synthesis inhibition reporter; in the data active = inhibition mostly above about 28%, no sharp cut-off; inactive = mostly below about 43%; note: 0% is about no effect
Numbers without * were called inactive; ? = inconclusive; . = no result shown; + = active, no number; [ ] = dose if it differs, or a comment. An excerpt weighted towards active compounds, which were near 19% of everything screened. Unless noted, calls come from the whole dose curve; as a rule, active = well fitted inhibition curve with a large enough effect; inconclusive = small, poorly fitted or top-dose-only effect, or another doubt; inactive = no such curve, though single readings can be large or run the other way.

SMILES	MARV entry inh	CHX counter	Pf growth 96h	Pf growth 48h	LASV entry inh	Shiga toxin inh
CC1(C)Cc2c(C#N)c(NC3CCCCC3)nc(-c3ccco3)c2CO1	3%	2	9.3µM*	5.9µM*	.	5
COc1ccccc1Nc1nc(-c2c(C)[nH]c3ccccc23)cs1	3%	8	2.3µM*	5.2µM*	12%	2
CCN1CCc2c(sc(NC(=O)c3cc4ccccc4cc3OC)c2C(N)=O)C1	11µM*	-8	?	9.3µM*	-2%[46.1 µM]	-23
Cc1cc2cc(CN(Cc3ccco3)C(=O)C3CCCCC3)c(=O)[nH]c2cc1C	?	15	-22%	?	13%	-8
COc1cccc(-c2ccc3c(N)c(C(=O)NCc4ccc(Cl)cc4)sc3n2)c1	-14%[46.1 µM]	.	.	.	7.9µM*	.
Cc1ccnc(SCCn2c(N3CCOCC3)nc3c2c(=O)[nH]c(=O)n3C)n1	?	.	.	.	19%	.
Cc1c(Nc2cc(Cl)c3nonc3c2[N+](=O)[O-])c(=O)n(-c2ccccc2)n1C	?	-14	-79%	-18%	?	-24
COC(=O)C(C(C)=O)C1=C/C(=N\S(=O)(=O)c2ccc(C)cc2)c2ccccc2C1=O (centres undefined)	-14%	-1	?	.	1%	-11
O=C(Nc1nc(-c2ccccc2)cs1)c1cccs1	-25%	88*	177%	4%	?	123*
O=C(Cn1nnc(-c2ccccc2F)n1)Nc1ccc2c(c1)OCCO2	12%[46.1 µM]	32*	-18%	21%	?	79*
CCOc1ccccc1C1C(C(N)=O)=C(C)Nc2nc(-c3ccc(OC)cc3)nn21 (centres undefined)	12%	2	-43%	-12%	-21%	21
O=C(CS(=O)(=O)Cc1ccccc1)Nc1ccccc1Cl	4%	-4	78%	0%	4%	-4
CCOC(=O)c1cnn2cc(-c3[nH]ncc3[N+](=O)[O-])cnc12	7%	-5	37%	36%	-2%	-9
Cc1ccn(-c2ccc(NC(=O)c3cccs3)cc2)n1	?	33*	26%	45%	?	82*
COc1ccc(N2CCN(c3ncnc4scc(-c5ccccc5)c34)CC2)cc1	?	-6	?	9.3µM*	-10%[46.1 µM]	-5
Cc1cc(Cl)ccc1OCC(=O)Nc1c(Cl)ccc2nsnc12	15%[46.1 µM]	.	.	.	-15%[46.1 µM]	.
CC(=O)Nc1cccc(NC(=O)c2ccc(COc3ccccc3)cc2)c1	?	59*	92%	59%	?	109*
Cc1nn(-c2ccc(F)cc2)c(Cl)c1/C=N/NC(=O)c1cccc(S(=O)(=O)N2CCCC2)c1	?	-1	?	?	0%	-4
Cc1ccc(NC(=O)C2CCCN(c3ncccn3)C2)c(C)c1 (centres undefined)	?	33*	13µM*	73%	-25%[46.1 µM]	49*
Cn1cc(Cl)c(C(=O)N/N=C/c2ccc(OS(=O)(=O)c3ccccc3)cc2)n1	7%	21	9.3µM*	?	8%	-13
O=C1c2ccccc2C(=O)N1CCCC(=O)N1CCc2ccccc21	2%	10	40%	.	6%	-4
O=C(COC(=O)Cn1nnc2ccccc21)Nc1ccccc1Br	?	-2	0%	15%	?	-3
CCOC(=O)c1c(-c2ccc(C)o2)csc1NC(=S)NC(=O)c1cccs1	?	2	?	?	23µM*	-1
c1ccc(OCCCN2CCCC2)cc1	-4%	7	5%	.	1%	3
O=C(NCC(=O)N1CCc2ccccc2C1)c1ccc(Cl)cc1Cl	-6%[46.1 µM]	13	3%	23%	15%[46.1 µM]	14
SMILES	MARV entry inh	CHX counter	Pf growth 96h	Pf growth 48h	LASV entry inh	Shiga toxin inh
Cc1cc(C(=O)CN2C(=O)c3ccccc3C2=O)c(C)n1C1CC1	10%	23*	0%	14%	11%	15
O=C(Nn1cnnc1)c1ccc(Cl)c([N+](=O)[O-])c1	-12%[46.1 µM]	1	19%	38%	-18%[46.1 µM]	-1
O=C(Nc1ccc2c(c1)OCO2)C1CCN(C(=O)CSc2ncnc3ccccc23)CC1	-19%	34*	-21%	?	1%	44*
CCCn1c2c(c(O)c(C(=O)Nc3ccc(C)cn3)c1=O)CCCC2	2%	.	.	.	.	.
CCN(CC)C(=O)C[n+]1cccc(C(N)=O)c1	-14%[46.1 µM]	-2	?	-5%	-16%	11
Cc1ccc(-c2nn(C)c(=O)c3ccccc23)cc1S(=O)(=O)N1CCOCC1	-8%	-3	?	-5%	-15%	8
Cc1ccc(NC(=O)CCNC(=O)c2ccccc2Cl)cc1S(=O)(=O)N(C)C	1%	-4	-9%	-2%	5%	15
CCCS(=O)(=O)c1c(S(=O)(=O)CCC)c2c(C)cccn2c1C(N)=O	?	-3	?	-14%	-12%	20
CCCCC(NS(=O)(=O)c1ccc(OC)cc1)C(=O)O (centres undefined)	1%	5	19%	-5%	-2%	-13
O=C(CCN1C(=O)/C(=C/c2ccccc2)SC1=S)N1CCCCCC1	-11%[46.1 µM]	-5	22%	-28%	?	-1
COc1cccc(Nc2c(F)c(F)c(F)c(F)c2C(=O)O)c1	5%	-1	13µM*	-7%	5%	-6
CCC1=NN(C(=O)c2cccc([N+](=O)[O-])c2)C(O)(c2ccc(C)cc2)C1 (centres undefined)	.	4	-24%	4.1µM*	.	11
CC(=O)Nc1ccccc1Nc1cc(C#N)c(C#N)cc1[N+](=O)[O-]	-1%	-2	7.4µM*	?	-5%	-27
Cc1ccc(-c2csc(N3CCC[C@@H]3C(=O)NCCn3c(C(F)(F)F)nc4ccccc43)n2)cc1	.	7	2.3µM*	?	.	17
CC(C)N1CCc2c(sc(NC(=O)CCc3ccccc3)c2C(N)=O)C1	.	5	?	?	.	4
Cc1ccc(CNC(=S)Nc2ccc(C)c([N+](=O)[O-])c2)cc1	28%	5	-26%	4%	20%	11
CCCn1c(=O)c2sccc2n2c(CCCC(=O)NCCc3ccc(Cl)cc3)nnc12	.	.	.	.	13%[46.1 µM]	.
Cc1nc(C(=O)Nc2ccccc2)sc1C(=O)Nc1ccccc1	?	40*	101%	98%	7%[46.1 µM]	79*
O=C(/C=C/c1ccc(Cl)cc1)Nc1cc(S(=O)(=O)N2CCOCC2)ccc1N1CCOCC1	?	.	.	.	4.5µM*	.
COc1ccc(-c2csc3ncnc(N4CCN(c5cccc(Cl)c5)CC4)c23)cc1	?	-1	7.4µM*	?	?	-8
COc1ccccc1C1CCCN1Cc1nc(-c2cc3c(cc2Cl)OCO3)oc1C (centres undefined)	?	-1	-13%	9.3µM*	?	2
Cc1ccc(C(=O)C2=C(O)C(=O)N(Cc3ccco3)C2c2cccc(Br)c2)o1 (centres undefined)	1%	6	50%	17%	6%	21
COc1ccc(-c2cn[nH]c2N)cc1	3%	11	.	36%	21%	-3
O=C(CSc1nc2ccccc2s1)N/N=C/c1ccccc1C(=O)O	.	52*	325%	312%	.	91*
N#C/C(=C\c1ccc(-c2ccc(C(=O)O)cc2)o1)c1nc2ccccc2[nH]1	10µM*	8	21%	?	?	-7
O=C(Nc1ccncc1)Nc1ccccc1Cl	.	24*	?	?	.	49*
COc1ccc(NC(=O)c2ccco2)cc1NC(=O)c1ccco1	?	-7	-9%	76%	-2%	0
